# Where “and” joins values, the source holds several entries; their conditions need not be identical. Equal values may be shown once. Results filed as inconclusive are left out. Some structures have more than one record in an assay (separate samples or runs), and their calls can disagree. Calls of active or inactive are those of the source. How the source made its calls, unless noted: active means hit-call score of the fitted dose curve at least 0.9, where 1 is the maximum; inactive means score below 0.9.
# What was measured:
# [1] = CCTE_Shafer_MEA_dev_firing_rate_mean: CCTE's Neural Network Formation Assay for Mean Firing Rate, Shafer Lab (AID 2284031);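 on AC50: curve fitted for loss of firing so AC50 reflects decreased mean firing rate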
# Procedure, shortened: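 Primary rat cortical neurons on 48-well MEA plates, exposed from plating day 0 with dosing renewed on DIV 5 and 9. Mean well firing rate over active electrodes, recorded days 5, 7, 9, 12, summarised as trapezoidal AUC.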
# [2] = CCTE_Shafer_MEA_dev_per_burst_spike_percent: CCTE's Neural Network Formation Assay for Percent of Spikes in a Burst, Shafer Lab (AID 2284032);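 on AC50: fitted as a decrease in burst spike percentage below DMSO baseline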
# Procedure, shortened: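 Rat primary cortical neurons on 16-electrode MEA wells, dosed from plating day 0 for 12 days with renewal on DIV 5 and 9; spikes-in-bursts percentage averaged over bursting electrodes, collapsed as AUC across days 5, 7, 9, 12; loss direction versus DMSO.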
# [3] = CCTE_Shafer_MEA_dev_burst_rate: CCTE's Neural Network Formation Assay for Burst Rate, Shafer Lab (AID 2284042);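 on AC50: potency for loss of burst rate below DMSO control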
# Procedure, shortened: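 Developmental network assay measuring how 12-day exposure of rat cortical neuron cultures alters bursting on extracellular MEA recordings. Values are AUC of well-mean burst rate across four recording days, relative to DMSO vehicle.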
# [4] = CCTE_Shafer_MEA_dev_bursting_electrodes_number: CCTE's Neural Network Formation Assay for Number of Bursting Electrodes, Shafer Lab (AID 2284043; active means hit-call score of the fitted dose curve at least 0.9, where 1 is the maximum;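 on AC50: potency is for loss of bursting electrodes relative to DMSO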)
# Procedure, shortened: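 Primary rat cortical neurons were cultured on PEI-coated 48-well MEA plates (16 electrodes/well) and exposed from plating through day 12, with compound renewed at feeds on DIV 5 and 9. Electrodes bursting ≥1 per 2 min were counted on DIV 5, 7, 9, 12; trapezoidal AUC taken.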
# [5] = CCTE_Shafer_MEA_dev_burst_duration_mean: CCTE's Neural Network Formation Assay for Mean Burst Duration, Shafer Lab (AID 2284045);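 on AC50: curve fitted for loss meaning shorter burst duration than DMSO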
# Procedure, shortened: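 Primary rat cortical neurons on PEI-coated 16-electrode MEA wells, exposed from plating through day 12 with compound renewed at DIV 5 and 9; spontaneous activity recorded days 5, 7, 9, 12. Well-mean burst duration collapsed as trapezoidal AUC, fitted for loss versus DMSO.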
# [6] = CCTE_Shafer_MEA_dev_inter_network_spike_interval_mean: CCTE's Neural Network Formation Assay for Mean Inter-network Spike Interval, Shafer Lab (AID 2284047);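 on AC50: potency for a decrease in mean inter-network spike interval below DMSO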
# Procedure, shortened: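 Compound was given at plating to primary rat cortical neurons and renewed with full medium changes on DIV 5 and 9. Extracellular activity was recorded on days 5, 7, 9, 12; AUC values were fitted for loss relative to DMSO control.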
# [7] = CCTE_Shafer_MEA_dev_network_spike_number: CCTE's Neural Network Formation Assay for Number of Network Spikes, Shafer Lab (AID 2284048);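 further: synchronized bursts across electrodes counted on days 5 7 9 12 and integrated as AUC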;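 on AC50: fit as a loss of signal meaning fewer network spikes than DMSO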
# Procedure, shortened: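 Primary rat cortical neurons were seeded at 1.5 x 10^5 cells/well on PEI-coated 16-electrode MEA wells with laminin, exposed from plating day 0, compound renewed at DIV 5 and 9. Network spikes were recorded on days 5, 7, 9, 12 and summarized as trapezoidal AUC versus DMSO.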
# [8] = CCTE_Shafer_MEA_dev_network_spike_peak: CCTE's Neural Network Formation Assay for Mean Number of Electrodes in Network Spike, Shafer Lab (AID 2284049);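 on AC50: fitted for loss of signal meaning fewer electrodes in network spikes than DMSO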
# Procedure, shortened: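 Continuous 12-day exposure of rat cortical cultures, starting at plating, on MEA plates. Endpoint: electrodes participating in network-spike peaks, AUC across DIV 5–12, DMSO as negative control.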
# DIO2 (gene 1734) = test: CCTE_GLTED_hDIO2: CCTE's human Deiodinase 2 (DIO2) Inhibition Assay, Great Lakes Toxicology and Ecology Division (GLTED) Lab (AID 2284050; active means hit-call score of the fitted dose curve at least 0.9, where 1 is the maximum)
# Procedure, shortened: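 Cell-free human DIO2 incubated 3 h with chemical; liberated iodide quantified by Sandell-Kolthoff absorbance. Triplicate plates; loss of signal fitted vs DMSO.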
# [9] = CCTE_Shafer_MEA_dev_spike_duration_mean: CCTE's Neural Network Formation Assay for Mean Spike Duration, Shafer Lab (AID 2284051);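 further: mean network spike duration pooled as area under curve over DIV 5 to 12 recordings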;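 on AC50: potency for a decrease in mean network spike duration versus DMSO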
# Procedure, shortened: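 With DMSO as baseline, loss of mean network spike duration was scored from extracellular recordings of rat cortical neurons on MEA plates. Exposure spanned plating to DIV 12; the four recording days were collapsed into one AUC value.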
# [10] = CCTE_Shafer_MEA_dev_network_spike_duration_std: CCTE's Neural Network Formation Assay for Standard Deviation of Network Spike Duration, Shafer Lab (AID 2284052);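 further: area under curve of spike duration SD across recording days 5 to 12; hits are decreases in network spike duration SD versus DMSO vehicle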
# Procedure, shortened: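 Developing networks of rat cortical neurons were exposed over twelve days in vitro on 48-well MEA plates. Trapezoidal AUC of recordings (DIV 5–12) was analysed for signal loss relative to DMSO vehicle.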
# [11] = CCTE_Shafer_MEA_dev_per_network_spike_spike_number_mean: CCTE's Neural Network Formation Assay for Mean Number of Spikes in a Network Spike, Shafer Lab (AID 2284053);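 on AC50: fitted as decrease in spikes per network spike relative to DMSO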
# Procedure, shortened: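 First, rat cortical cells (1.5 x 10^5/well) were seeded onto MEA wells; second, dosing began at plating and was refreshed on DIV 5 and 9; finally, network-spike spike counts across DIV 5–12 were summarized as AUC.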
# [12] = CCTE_Shafer_MEA_dev_per_network_spike_spike_percent: CCTE's Neural Network Formation Assay for Percent of Spikes in a Network Spike, Shafer Lab (AID 2284054)
# Procedure, shortened: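 Primary rat cortical neurons on 16-electrode MEA wells (PEI-coated, laminin at plating), exposed from day 0 with renewal at DIV 5 and 9; spikes within 0.05 s of network-spike peaks over total spikes, AUC across days 5, 7, 9, 12.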
# DIO3 (gene 1735) = test: CCTE_GLTED_hDIO3: CCTE's human Deiodinase 3 (DIO3) Inhibition Assay, Great Lakes Toxicology and Ecology Division (GLTED) Lab (AID 2284055; active means hit-call score of the fitted dose curve at least 0.9, where 1 is the maximum;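 further: potency is for inhibition seen as loss of released iodide signal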)
# Procedure, shortened: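 Human DIO3 from an adenovirus expression system is incubated 3 h with test chemical. Released iodide is quantified by Sandell-Kolthoff absorbance, in triplicate plates. Loss of signal is fitted relative to DMSO.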
# [13] = UKN5_HCS_SBAD2_cell_viability: Viability Assessment in the University of Konstanz (UKN) Leist Lab Neurite Outgrowth Assay in human iPSC-derived immature Dorsal Root Ganglia Neurons (UKN5) (AID 2284056)
# Procedure, shortened: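 iPSC-derived immature peripheral neurons (SBAD2) seeded on Matrigel with CHIR99021, SU5402 and DAPT, dosed 1 h later for 24 h. Viability from Hoechst H-33342 and calcein-AM live staining, high-content imaging; bidirectional fit versus DMSO.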
# [14] = CCTE_Deisenroth_AIME_384WELL_CTox_Active: Cytotoxicity Assessment (CTOX) in CCTE's 384-well Estrogen Receptor Transactivation Assay with AIME metabolic competence (metabolism positive), Deisenroth Lab (AID 2284037; active means hit-call score of the fitted dose curve at least 0.9, where 1 is the maximum;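 further: chemicals first conditioned 2 h by alginate-bound induced rat liver S9 before cells; activity means signal loss indicating cell death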)
# Procedure, shortened: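 VM7Luc4E2 breast cells received medium pre-incubated 2 h with chemical over alginate microspheres holding induced male Sprague Dawley rat liver S9; viability read 24 h later by protease-substrate fluorescence. Loss of signal, bidirectional fit, 0.002–200 uM.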
# [15] = CCTE_Deisenroth_AIME_384WELL_CTox_Inactive: Cytotoxicity Assessment (CTOX) in CCTE's 384-well Estrogen Receptor Transactivation Assay without AIME metabolic competence (metabolism negative), Deisenroth Lab (AID 2284039; active means hit-call score of the fitted dose curve at least 0.9, where 1 is the maximum;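 further: cell viability via live-cell protease substrate cleaved to fluorescent probe; cells exposed 24 h to medium preincubated 2 h with alginate-water beads without S9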)
# Procedure, shortened: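 Fluorescence from a live-cell protease substrate, read after 24 h in VM7Luc4E2 cells, indicated viability. Test medium came from a 2 h AIME step without hepatic S9 (alginate-water microspheres); concentrations spanned 0.002 - 200 uM, single technical replicate per run.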
# [16] = molecular target: Estrogen receptor (Homo sapiens) (UniProt P03372); test: CCTE_Deisenroth_AIME_384WELL_LUC_Shift: CCTE's 384-well Estrogen Receptor Transactivation Assay with AIME metabolic competence data shift (ERTA luciferase; difference in metabolism positive and negative), Deisenroth Lab (AID 2284041);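 further: shift is response with S9 minus without S9 so positive means metabolism raised ER signal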
# Sequence of Estrogen receptor (Homo sapiens) (P03372 whole entry, looked up): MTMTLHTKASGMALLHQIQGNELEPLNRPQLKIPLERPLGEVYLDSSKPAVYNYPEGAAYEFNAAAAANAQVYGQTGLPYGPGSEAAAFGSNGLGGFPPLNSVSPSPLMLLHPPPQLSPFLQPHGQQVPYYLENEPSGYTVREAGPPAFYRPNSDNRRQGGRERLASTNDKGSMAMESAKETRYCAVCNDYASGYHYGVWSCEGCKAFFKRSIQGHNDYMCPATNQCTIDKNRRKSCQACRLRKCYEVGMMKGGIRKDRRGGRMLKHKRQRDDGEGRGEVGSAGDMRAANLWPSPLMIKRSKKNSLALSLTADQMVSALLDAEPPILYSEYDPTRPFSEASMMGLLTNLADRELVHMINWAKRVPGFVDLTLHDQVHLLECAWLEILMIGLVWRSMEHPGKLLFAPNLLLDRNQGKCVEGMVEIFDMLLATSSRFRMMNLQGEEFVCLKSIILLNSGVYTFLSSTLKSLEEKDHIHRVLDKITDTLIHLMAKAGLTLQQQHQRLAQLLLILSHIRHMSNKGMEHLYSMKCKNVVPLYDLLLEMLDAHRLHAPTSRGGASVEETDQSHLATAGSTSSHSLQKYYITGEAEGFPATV
# Procedure, shortened: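 Here, parent compounds undergo 2 h phase I metabolism by PB/BNF-induced rat S9 before 24 h transactivation in VM7Luc4E2 cells; the curve models S9-positive minus S9-negative response over a 10-point series.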
# [17] = molecular target: Estrogen receptor (Homo sapiens) (UniProt P03372); test: CCTE_Deisenroth_AIME_384WELL_LUC_Active: CCTE's 384-well Estrogen Receptor Transactivation Assay with AIME metabolic competence (ERTA luciferase; metabolism positive), Deisenroth Lab (AID 2284030; active means hit-call score of the fitted dose curve at least 0.9, where 1 is the maximum)
# Procedure, shortened: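 In this metabolism-positive format, a 2-hour exposure to alginate-immobilized rat S9 precedes a 24 hour luciferase transactivation readout in VM7Luc4E2 cells. Dosing spans 10 concentrations from 0.002 to 200 uM.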
# [18] = molecular target: Estrogen receptor (Homo sapiens) (UniProt P03372); test: CCTE_Deisenroth_AIME_384WELL_LUC_Inactive: CCTE's 384-well Estrogen Receptor Transactivation Assay without AIME metabolic competence (ERTA luciferase; metabolism negative), Deisenroth Lab (AID 2284038; active means hit-call score of the fitted dose curve at least 0.9, where 1 is the maximum;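 further: hits raise estrogen receptor luciferase signal so potencies reflect agonists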)
# Procedure, shortened: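 Metabolism-negative mode: chemicals (10-point, 0.002–200 uM) held 2 h with alginate-water microspheres, then conditioned medium applied to VM7Luc4E2 cells for 24 h. Luciferase induction referenced to 17beta-estradiol.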
smiles,measurement,setting,value
S=C(S)NCCNC(=S)S.[Mn+2].[S-]C([S-])=NCCN=C([S-])[S-].[Zn+2],outcome,[1],inactive
same,AC50,[2],7.52 µM (active)
same,outcome,[3],inactive
same,AC50,[4],7.52 µM (active)
same,outcome,[4],inactive
same,outcome,[5],inactive
same,outcome,[6],inactive
same,outcome,[7],inactive
same,AC50,[8],7.52 µM (active)
same,outcome,[8],inactive
same,AC50,DIO2 (gene 1734),50 µM (active)
same,AC50,[9],2.42 µM (active)
same,outcome,[9],inactive
same,outcome,[10],inactive
same,outcome,[11],inactive
same,outcome,[12],inactive
same,AC50,DIO3 (gene 1735),43.6 µM (active)
same,outcome,[13],inactive
CC(C)(c1ccc(O)cc1)c1ccc(O)cc1,outcome,[1],inactive
same,AC50,[2],15 µM (active)
same,outcome,[2],inactive
same,outcome,[3],inactive
same,AC50,[4],9.89 µM (active) and 15 µM (active)
same,outcome,[4],inactive
same,outcome,[5],inactive
same,outcome,[6],inactive
same,outcome,[7],inactive
same,AC50,[8],20.8 µM (active)
same,outcome,[8],inactive
same,AC50,[9],15 µM (active)
same,outcome,[9],inactive
same,outcome,[10],inactive
same,AC50,[11],15 µM (active)
same,outcome,[11],inactive
same,AC50,[12],6.65 µM (active)
same,outcome,[12],inactive
CCCOC(=O)NCCCN(C)C,outcome,[14],inactive
same,outcome,[15],inactive
CCOC(=O)C(C)Oc1ccc(Oc2nc3ccc(Cl)cc3o2)cc1 (centres undefined),AC50,DIO2 (gene 1734),44.6 µM (active)
same,AC50,DIO3 (gene 1735),15.3 µM (active)
CCCCOCCOCCOCc1cc2c(cc1CCC)OCO2,outcome,[1],inactive
same,AC50,[2],10 µM (active)
same,outcome,[3],inactive
same,AC50,[4],15.9 µM (active)
same,outcome,[5],inactive
same,outcome,[6],inactive
same,outcome,[7],inactive
same,AC50,[8],16.9 µM (active)
same,outcome,[9],inactive
same,outcome,[10],inactive
same,outcome,[11],inactive
same,outcome,[12],inactive
CC1(C)C(C=C(Cl)Cl)C1C(=O)OCc1cccc(Oc2ccccc2)c1 (centres undefined),outcome,[1],inactive
same,AC50,[2],21.4 µM (active) and 7.56 µM (active)
same,AC50,[3],27.7 µM (active)
same,outcome,[3],inactive
same,AC50,[4],24.4 µM (active) and 10.1 µM (active)
same,outcome,[5],inactive
same,outcome,[6],inactive
same,outcome,[7],inactive
same,AC50,[8],23.2 µM (active) and 9.11 µM (active)
same,AC50,[9],21.3 µM (active) and 10.1 µM (active)
same,outcome,[10],inactive
same,AC50,[11],17.3 µM (active) and 10.1 µM (active)
same,AC50,[12],22.2 µM (active) and 5.34 µM (active)
Cc1nn(C)c(Oc2ccccc2)c1C=NOCc1ccc(C(=O)OC(C)(C)C)cc1,AC50,[1],0.00442 µM (active)
same,AC50,[2],0.00293 µM (active)
same,outcome,[14],inactive
same,outcome,[15],inactive
same,outcome,[16],inactive
same,AC50,[3],0.00544 µM (active)
same,AC50,[4],0.00163 µM (active)
same,AC50,[5],0.000277 µM (active)
same,AC50,[6],0.00361 µM (active)
same,AC50,[7],0.0014 µM (active)
same,AC50,[8],0.00317 µM (active)
same,AC50,[9],0.00141 µM (active)
same,AC50,[10],0.000953 µM (active)
same,AC50,[11],0.00249 µM (active)
same,AC50,[12],0.00238 µM (active)
CC(=O)[C@H]1CC[C@H]2[C@@H]3CCC4=CC(=O)CC[C@]4(C)[C@H]3CC[C@]12C,outcome,[14],inactive
same,AC50,[15],27.4 µM (active)
CC(=O)S[C@@H]1CC2=CC(=O)CC[C@]2(C)[C@H]2CC[C@@]3(C)[C@@H](CC[C@@]34CCC(=O)O4)[C@H]12,AC50,DIO2 (gene 1734),26.1 µM (active)
same,AC50,DIO3 (gene 1735),100 µM (active)
CCCCOC(=O)[C@@H](C)Oc1ccc(Oc2ccc(C(F)(F)F)cn2)cc1,outcome,[17],inactive
same,outcome,[14],inactive
same,outcome,[18],inactive
same,outcome,[16],inactive
CCCN(CCC)C(=O)SCC,outcome,[1],inactive
same,outcome,[2],inactive
same,outcome,[3],inactive
same,outcome,[4],inactive
same,outcome,[5],inactive
same,outcome,[6],inactive
same,outcome,[7],inactive
same,outcome,[8],inactive
same,outcome,[9],inactive
same,outcome,[10],inactive
same,outcome,[11],inactive
same,outcome,[12],inactive
CCCN(CCC)c1c([N+](=O)[O-])cc(C(F)(F)F)c(N)c1[N+](=O)[O-],AC50,DIO2 (gene 1734),20 µM (active)
same,AC50,DIO3 (gene 1735),21.4 µM (active)
COc1c(Cl)ccc(Cl)c1C(=O)O,outcome,[17],inactive
same,outcome,[18],inactive
same,outcome,[16],inactive
O=C(c1ccc(O)cc1O)c1ccc(O)cc1O,AC50,[17],6.67 µM (active)
same,outcome,[14],inactive
same,AC50,[18],6.69 µM (active)
same,outcome,[15],inactive
same,outcome,[16],inactive
O=C(Nc1ccc([N+](=O)[O-])cc1Cl)c1cc(Cl)ccc1O,outcome,[17],inactive
same,outcome,[14],inactive
same,outcome,[16],inactive
CCSC(=O)N(CC(C)C)CC(C)C,outcome,[17],inactive
same,outcome,[14],inactive
same,outcome,[18],inactive
same,outcome,[16],inactive
OB(O)O,outcome,[1],inactive
same,outcome,[2],inactive
same,outcome,[3],inactive
same,outcome,[4],inactive
same,outcome,[5],inactive
same,outcome,[6],inactive
same,outcome,[7],inactive
same,outcome,[8],inactive
same,outcome,[9],inactive
same,outcome,[10],inactive
same,outcome,[11],inactive
same,outcome,[12],inactive

# Reference: PubChem BioAssay (EPA / NIEHS)
